The values that follow come from PubChem BioAssay (NCATS).

Test [1] deals with ATP-dependent 6-phosphofructokinase (Trypanosoma brucei brucei) (UniProt O15648). The test can be described thus: qHTS Assay to Find Inhibitors of T. brucei phosphofructokinase: hit validation (AID 492961).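 Note: luminescence reports ADP formed as PFK phosphorylates fructose-6-phosphate with ATP; series mostly up to about 51 µM.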 The essentials: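 Compounds titrated; %activity normalized to 0x and 1x enzyme controls, curve-fitted. Readout: ADP-Glo luminescence after 45 min room-temperature reaction of 1.25 nM PFK, 0.1 mM ATP, 0.5 mM F6P, pH 8.0.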
For orientation: Quantitative high-throughput screening tests each substance at several concentrations.

The target in test [2] is Ubiquitin carboxyl-terminal hydrolase 2 (Homo sapiens) (UniProt O75604). The test can be described thus: qHTS Validation Assay for Inhibitors of Ubiquitin-specific Protease USP2a Using CHOP2 as the Reporter (AID 463106). An outline of the steps:
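USP2 core (10 nM final) was preincubated with compound 30 min at RT in pH 8.0 Tris/CaCl2/beta-ME/CHAPS buffer. Ub-CHOP2 and reporter substrate (25 nM final each) were then added, with fluorescence (Ex 485/Em 531) read after 60 min. Data were normalized to NEM full inhibition and fitted to concentration-response curves.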

In test [3] the target is DNA polymerase III PolC-type (Bacillus subtilis (strain 168)) (UniProt P13267). The test can be described thus: qHTS Validation Assay for the Inhibitors of DNA Replication in Gram-Positive Bacteria (AID 485295).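 Note: reconstituted holoenzyme with PolC plus beta clamp SSB and primase; PicoGreen fluorescence of double-stranded DNA made on primed circular M13 template; series mostly up to about 57 µM.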 The essentials:
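First, compound is mixed with the reconstituted replication complex and held at room temperature. Next, circular single-stranded M13Gori with nucleotides starts synthesis. Finally, PicoGreen in EDTA halts the reaction and stains double-stranded product for fluorescence reading.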

Test [4] has as its target Tumor susceptibility gene 101 protein (Homo sapiens) (UniProt Q99816). The test can be described thus: qHTS Validation Assay for Iinhibitors of HIV-1 Budding by Blocking the Interaction of PTAP/TSG101 (AID 485342; calls by dose curve). The essentials: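 Binding of a FITC-tagged PTAP-motif peptide (50 nM) to the Tsg101 binding domain (10 uM) is monitored by fluorescence polarization. Compounds are pin-delivered before peptide addition, and incubation runs 20 min at room temperature.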

Test [5] deals with Beta-2 adrenergic receptor (Homo sapiens) (UniProt P07550). The test can be described thus: qHTS validation assay of beta-arrestin-biased ligands of beta2-adrenergic receptor (AID 485366). An outline of the steps: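 Tango cells expressing recombinant beta2-AR and beta-arrestin with tTA-driven luciferase, in DMEM with 1% FBS. Compounds were titrated up to 46 microM for 18 hr at 37 degrees C. Luminescence was read 15 min after substrate; curves were fitted and class-assigned.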

The target in test [6] is ATP-dependent 6-phosphofructokinase (Trypanosoma brucei brucei) (UniProt O15648). The test can be described thus: qHTS Validation Assay to Find Inhibitors of T. brucei phosphofructokinase (AID 485368). The following applies: outcome: dose series up to 57.5 µM. An outline of the steps:
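Activity was read as ADP production by luminescence (ADP-Glo) after 45 min at room temperature. The enzyme was 1.25nM PFK in 0.1M TEA pH 8.0 with 0.5 mM F6P, 0.1mM ATP and 5 mM MgCl2. Compounds were titrated up to 57 uM and % activity normalized to no-enzyme and full-enzyme controls.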

Test [7] deals with Thioredoxin reductase 1, cytoplasmic (Rattus norvegicus) (UniProt O89049). The test can be described thus: qHTS Assay for Substrates of Mammalian Selenoprotein Thioredoxin Reductase 1 (TrxR1) (AID 488772).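 Note: NADPH fluorescence in the first read after selenite addition and not the 8 min delta; series mostly up to about 57 µM; a drop in NADPH fluorescence below the no-compound background marks a TrxR1 substrate.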 An outline of the steps:
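Quantitative HTS in Tris-HCl buffer at pH 7.5 with EDTA and Tween-20, using rat TrxR1, 400 uM NADPH and 400 uM selenite (final). A fall in initial NADPH fluorescence relative to background marked substrate behaviour.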

Test [8] shares this target. The test can be described thus: qHTS Assay for Inhibitors of Mammalian Selenoprotein Thioredoxin Reductase 1 (TrxR1) (AID 488773).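 Note: drop in NADPH fluorescence over an 8 min run after selenite addition; series mostly up to about 57 µM; nearly all actives have a fitted effect of over 40% in size.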 An outline of the steps: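 Steps: enzyme (90 nM) plus NADPH (400 uM final), 5 min at ~22 deg C; compound added, 15 min; selenite (400 uM final) added; fluorescence followed for 8 min. Concentration-response curves derived from the normalized delta values.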

The target of test [9] is Flap endonuclease 1 (Homo sapiens) (UniProt P39748). The test can be described thus: qHTS Validation Assay for the Inhibitors of Human Flap endonuclease 1 (FEN1) (AID 488816). An outline of the steps: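 Human FEN1 (10 nM) preincubated 15 min at room temperature with compounds, then flap DNA substrate added at 50 nM final. Fluorescence read at 0 and 15 min; concentration-response fitted with four-parameter Hill equation.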

Test [10] has as its target M-phase phosphoprotein 8 (Homo sapiens) (UniProt Q99549). The test can be described thus: qHTS Validation Assay for Inhibitors for MPP8 Chromodomain Interactions with Methylated Histone Tails (AID 488949).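 Note: 50 nM MPP8 with 50 nM peptide preformed then compounds added for 30 min; AlphaScreen signal from MPP8 chromodomain bound to biotinylated H3K9me3 peptide; top concentration of the series differs between compounds; nearly all actives have a fitted effect of over 55% in size.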 An outline of the steps:
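50 nM MPP8 + 50 nM b-H3K9me3 peptide, PBS pH 7.4/0.01% Tween-20, 30 min RT; + cpd 30 min RT; + AlphaScreen donor/Ni-chelate acceptor beads 10 ug/mL final, 30 min dark; luminescence read.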

Test [11] has as its target Chromobox protein homolog 1 (Homo sapiens) (UniProt P83916). The test can be described thus: qHTS Validation Assay for Inhibitors of HP1-beta Chromodomain Interactions with Methylated Histone Tails (AID 488953).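 Note: loss of AlphaScreen luminescence from HP1-beta binding biotinylated H3K9me3 peptide; series mostly up to about 110 µM; nearly all actives have a fitted effect of over 50% in size.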 An outline of the steps:
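HP1-beta (50 nM) was preincubated 30 min at room temperature with biotinylated H3(1-18)K9me3 peptide (50 nM) in PBS pH 7.4, 0.01% Tween-20, then with compounds 30 min. AlphaScreen signal was read after streptavidin donor/nickel chelate acceptor beads (10 ug/mL final).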

The target of test [12] is Methanococcus maripaludis chaperonin (MmCpn) (UniProt Q6LX38). The test can be described thus: High-Throughput Screening for Modulators of Cytosolic Chaperonin Activity: MmCpn Primary Screen (AID 488978).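 Note: 50 nM MmCpn enzyme hydrolysing 30 µM ATP at 37 °C.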 The essentials:
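Steps: chaperonin 50 nM final; add compound, 5 min RT; start with ATP, 30 uM final; hold 10 min at 37C; add ADP Transcreener HTRF reagent, 5 min; read ex 320, em 590 and 665 nm.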

Test [13] concerns the target Thyrotropin receptor (Homo sapiens) (UniProt P16473). The test can be described thus: qHTS Assay for Antagonists of the Thyroid Stimulating Hormone Receptor (AID 488980). Note: series mostly up to about 58 µM. An outline of the steps:
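Readout is cAMP by HTRF competition between cellular cAMP and cAMP-d2 for a cryptate-labelled antibody. Antagonism was assessed in TSHR-transfected HEK293 cells stimulated with 4 nM TSH (EC80, final) in the presence of RO 20-1724.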

Test [14] deals with D(1A) dopamine receptor (Homo sapiens) (UniProt P21728). The test can be described thus: HTS Assay for Allosteric Agonists of the Human D1 Dopamine Receptor: Primary Screen for Agonists (AID 488981). Note: potency is the fitted concentration of half-maximal effect. An outline of the steps:
(§1)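 Tetracycline-induced HEK293 Trex D1 cells with forced coupling to calcium, loaded with no-wash calcium dye; kinetic fluorescence read 180 s after compound addition for agonism, then a further 180 s after an EC20 dopamine challenge for potentiation.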

Test [15] has the same target. The test can be described thus: HTS Assay for Allosteric Agonists of the Human D1 Dopamine Receptor: Primary Screen for Potentiators (AID 488982). The essentials:
as §1

For test [16] the target is unchanged. The test can be described thus: HTS Assay for Allosteric Agonists of the Human D1 Dopamine Receptor: Primary Screen for Antagonists (AID 488983).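 Note: calcium flux response to an EC80 dopamine challenge measured with no-wash dye; nearly all actives have a fitted effect of over 65% in size.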 Note: potency is the fitted concentration of half-maximal effect. The essentials:
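Tetracycline-induced HEK293 T-REx cells expressing force-coupled D1 were plated overnight at 30 C, dye-loaded for calcium, and read kinetically. Compounds were pinned in, then an EC80 dopamine challenge followed after 180 s to reveal antagonism.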

The nature of test [17]: Validation screen for small molecules that induce genotoxicity in human embryonic kidney (HEK293T) cells expressing luciferase-tagged ELG1 (AID 493106). The essentials:
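HEK293T cells expressing luciferase-tagged ELG1 were exposed to compound or DMSO vehicle for 16 hr at 37 °C, 5% CO2. Genotoxic stress raises ELG1 levels, so increased luciferase signal after ONE-Glo addition and 30 min at room temperature marks hits.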

Test [18] can be described thus: Cytometry Cell-Based qHTS for Inhibitors of the mTORC1 Signaling Pathway in MEF cells (AID 2668).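 Note: Tsc2-/- p53-/- mouse embryonic fibroblasts stably re-expressing wild-type Tsc2; percent cells positive for phospho-rpS6 Ser235/236 relative to propidium iodide stain; series mostly up to about 38 µM.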 The essentials: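 Tsc2-/-, p53-/- MEFs re-expressing WT Tsc2; cpd 24 hrs, 37 degree Celsius; PFA fix, Alexa-488 p-rpS6 (Ser235/236) Ab 2 hrs RT, PI counterstain; Acumen 488nm scan; p-S6/PI ratio → % positive cells; PI count = viability.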
A short description of test [19]: Validation screen for small molecules that induce DNA re-replication in MCF 10A normal breast cells (AID 463097). Note: nearly all actives have a fitted effect of over 60% in size. The essentials: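 Image-based qHTS: normal breast cells are incubated with compound for 48 hr, stained with Hoechst, and scanned for total nuclear fluorescence. Compounds raising the fraction of nuclei with elevated DNA content count as re-replication inducers.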

In test [20] the target is Transient receptor potential cation channel subfamily V member 1 (Homo sapiens) (UniProt Q8NER1). The test can be described thus: HTS Assay for Compounds that Act as Enhancers of the Vanilloid Receptor 1 (AID 488979). The essentials:
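TRPV1 cells loaded with Fluo-8 calcium dye; compound added and Ca2+ signal (ex 480/em 520 nm) followed 3 min, then capsaicin at EC20 added and read 2 more min to detect enhancement.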

Results filed as inconclusive are left out. The source made the active and inactive calls. Unless noted, calls come from the whole dose curve; as a rule, active = well fitted curve in the direction sought with a large enough effect; inconclusive = small, poorly fitted or top-dose-only effect, or another doubt; inactive = no such curve, though single readings can be large; an effect the other way counts as inactive or inconclusive.

Chain of D(1A) dopamine receptor (Homo sapiens) (P21728 whole entry, looked up): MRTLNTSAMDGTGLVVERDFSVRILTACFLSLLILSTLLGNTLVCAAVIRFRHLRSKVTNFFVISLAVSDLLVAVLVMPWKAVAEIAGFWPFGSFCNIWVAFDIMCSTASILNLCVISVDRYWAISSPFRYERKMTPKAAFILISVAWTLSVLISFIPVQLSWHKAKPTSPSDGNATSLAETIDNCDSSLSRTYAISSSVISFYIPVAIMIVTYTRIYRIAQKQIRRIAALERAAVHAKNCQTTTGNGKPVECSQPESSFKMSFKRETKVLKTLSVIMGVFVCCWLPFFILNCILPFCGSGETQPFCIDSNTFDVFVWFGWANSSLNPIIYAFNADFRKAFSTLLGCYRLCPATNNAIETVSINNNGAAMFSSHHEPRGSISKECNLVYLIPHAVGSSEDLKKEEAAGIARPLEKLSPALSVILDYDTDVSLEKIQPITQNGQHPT
Chain of ATP-dependent 6-phosphofructokinase (Trypanosoma brucei brucei) (O15648 whole entry, looked up): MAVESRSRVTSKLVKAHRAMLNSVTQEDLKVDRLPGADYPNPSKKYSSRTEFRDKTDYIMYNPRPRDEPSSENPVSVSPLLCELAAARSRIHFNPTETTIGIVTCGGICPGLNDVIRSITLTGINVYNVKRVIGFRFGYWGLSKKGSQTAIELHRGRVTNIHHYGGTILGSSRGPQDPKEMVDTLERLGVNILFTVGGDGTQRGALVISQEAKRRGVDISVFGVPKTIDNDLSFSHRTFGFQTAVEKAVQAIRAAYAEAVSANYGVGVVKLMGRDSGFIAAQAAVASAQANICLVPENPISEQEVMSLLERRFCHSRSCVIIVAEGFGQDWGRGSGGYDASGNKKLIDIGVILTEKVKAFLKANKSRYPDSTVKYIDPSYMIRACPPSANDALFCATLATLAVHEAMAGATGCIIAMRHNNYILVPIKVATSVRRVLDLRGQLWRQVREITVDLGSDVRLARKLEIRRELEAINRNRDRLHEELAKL
Chain of Thioredoxin reductase 1, cytoplasmic (Rattus norvegicus) (O89049 whole entry, looked up): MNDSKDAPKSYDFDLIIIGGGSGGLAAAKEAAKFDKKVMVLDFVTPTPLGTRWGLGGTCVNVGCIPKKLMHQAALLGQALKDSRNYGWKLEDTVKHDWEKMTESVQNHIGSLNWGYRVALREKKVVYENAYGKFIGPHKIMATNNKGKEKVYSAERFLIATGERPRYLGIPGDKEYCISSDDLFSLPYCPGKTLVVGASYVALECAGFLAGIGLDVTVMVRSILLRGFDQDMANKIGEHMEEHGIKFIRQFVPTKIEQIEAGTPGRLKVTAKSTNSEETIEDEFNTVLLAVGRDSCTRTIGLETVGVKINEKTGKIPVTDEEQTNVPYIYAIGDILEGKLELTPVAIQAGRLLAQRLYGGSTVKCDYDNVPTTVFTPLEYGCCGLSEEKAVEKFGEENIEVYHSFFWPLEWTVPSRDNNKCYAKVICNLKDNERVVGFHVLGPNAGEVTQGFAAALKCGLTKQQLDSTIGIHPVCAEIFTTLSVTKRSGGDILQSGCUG
Chain of M-phase phosphoprotein 8 (Homo sapiens) (Q99549 whole entry, looked up): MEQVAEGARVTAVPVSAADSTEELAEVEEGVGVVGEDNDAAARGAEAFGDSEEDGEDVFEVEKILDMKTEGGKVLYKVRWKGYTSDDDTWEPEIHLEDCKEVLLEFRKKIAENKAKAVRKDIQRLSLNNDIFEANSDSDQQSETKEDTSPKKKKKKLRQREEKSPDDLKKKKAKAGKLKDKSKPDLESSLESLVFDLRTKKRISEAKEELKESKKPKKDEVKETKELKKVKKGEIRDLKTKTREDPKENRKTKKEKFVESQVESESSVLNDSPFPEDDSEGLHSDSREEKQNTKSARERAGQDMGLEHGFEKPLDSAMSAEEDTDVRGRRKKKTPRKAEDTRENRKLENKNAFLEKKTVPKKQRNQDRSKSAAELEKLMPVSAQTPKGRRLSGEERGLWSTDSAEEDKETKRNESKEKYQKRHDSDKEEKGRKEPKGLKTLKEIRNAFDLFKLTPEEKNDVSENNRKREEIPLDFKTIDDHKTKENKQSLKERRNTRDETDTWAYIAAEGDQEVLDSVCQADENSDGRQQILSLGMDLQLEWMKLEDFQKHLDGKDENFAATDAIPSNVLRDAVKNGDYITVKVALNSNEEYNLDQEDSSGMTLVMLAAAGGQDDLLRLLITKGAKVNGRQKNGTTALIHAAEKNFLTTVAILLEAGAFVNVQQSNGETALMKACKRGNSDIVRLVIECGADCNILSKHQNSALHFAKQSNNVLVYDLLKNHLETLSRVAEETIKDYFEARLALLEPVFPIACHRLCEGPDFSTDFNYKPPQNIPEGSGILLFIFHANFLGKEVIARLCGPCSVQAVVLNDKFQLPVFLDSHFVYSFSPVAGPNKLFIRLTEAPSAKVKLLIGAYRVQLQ
Chain of Methanococcus maripaludis chaperonin (MmCpn) (Q6LX38 1-543): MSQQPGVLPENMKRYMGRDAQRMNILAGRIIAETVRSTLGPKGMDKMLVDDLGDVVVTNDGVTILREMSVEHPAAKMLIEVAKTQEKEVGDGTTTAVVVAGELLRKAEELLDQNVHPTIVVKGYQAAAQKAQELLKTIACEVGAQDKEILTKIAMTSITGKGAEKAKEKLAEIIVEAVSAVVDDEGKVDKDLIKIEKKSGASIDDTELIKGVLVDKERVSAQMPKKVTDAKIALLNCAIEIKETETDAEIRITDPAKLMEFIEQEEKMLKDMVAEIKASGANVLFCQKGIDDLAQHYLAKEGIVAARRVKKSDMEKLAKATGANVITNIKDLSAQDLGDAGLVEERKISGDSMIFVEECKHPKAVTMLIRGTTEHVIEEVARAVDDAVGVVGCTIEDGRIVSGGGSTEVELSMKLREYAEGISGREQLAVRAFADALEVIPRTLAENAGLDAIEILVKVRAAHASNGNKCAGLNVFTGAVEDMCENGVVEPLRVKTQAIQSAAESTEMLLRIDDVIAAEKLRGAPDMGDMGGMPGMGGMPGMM
Chain of DNA polymerase III PolC-type (Bacillus subtilis (strain 168)) (P13267 whole entry, looked up): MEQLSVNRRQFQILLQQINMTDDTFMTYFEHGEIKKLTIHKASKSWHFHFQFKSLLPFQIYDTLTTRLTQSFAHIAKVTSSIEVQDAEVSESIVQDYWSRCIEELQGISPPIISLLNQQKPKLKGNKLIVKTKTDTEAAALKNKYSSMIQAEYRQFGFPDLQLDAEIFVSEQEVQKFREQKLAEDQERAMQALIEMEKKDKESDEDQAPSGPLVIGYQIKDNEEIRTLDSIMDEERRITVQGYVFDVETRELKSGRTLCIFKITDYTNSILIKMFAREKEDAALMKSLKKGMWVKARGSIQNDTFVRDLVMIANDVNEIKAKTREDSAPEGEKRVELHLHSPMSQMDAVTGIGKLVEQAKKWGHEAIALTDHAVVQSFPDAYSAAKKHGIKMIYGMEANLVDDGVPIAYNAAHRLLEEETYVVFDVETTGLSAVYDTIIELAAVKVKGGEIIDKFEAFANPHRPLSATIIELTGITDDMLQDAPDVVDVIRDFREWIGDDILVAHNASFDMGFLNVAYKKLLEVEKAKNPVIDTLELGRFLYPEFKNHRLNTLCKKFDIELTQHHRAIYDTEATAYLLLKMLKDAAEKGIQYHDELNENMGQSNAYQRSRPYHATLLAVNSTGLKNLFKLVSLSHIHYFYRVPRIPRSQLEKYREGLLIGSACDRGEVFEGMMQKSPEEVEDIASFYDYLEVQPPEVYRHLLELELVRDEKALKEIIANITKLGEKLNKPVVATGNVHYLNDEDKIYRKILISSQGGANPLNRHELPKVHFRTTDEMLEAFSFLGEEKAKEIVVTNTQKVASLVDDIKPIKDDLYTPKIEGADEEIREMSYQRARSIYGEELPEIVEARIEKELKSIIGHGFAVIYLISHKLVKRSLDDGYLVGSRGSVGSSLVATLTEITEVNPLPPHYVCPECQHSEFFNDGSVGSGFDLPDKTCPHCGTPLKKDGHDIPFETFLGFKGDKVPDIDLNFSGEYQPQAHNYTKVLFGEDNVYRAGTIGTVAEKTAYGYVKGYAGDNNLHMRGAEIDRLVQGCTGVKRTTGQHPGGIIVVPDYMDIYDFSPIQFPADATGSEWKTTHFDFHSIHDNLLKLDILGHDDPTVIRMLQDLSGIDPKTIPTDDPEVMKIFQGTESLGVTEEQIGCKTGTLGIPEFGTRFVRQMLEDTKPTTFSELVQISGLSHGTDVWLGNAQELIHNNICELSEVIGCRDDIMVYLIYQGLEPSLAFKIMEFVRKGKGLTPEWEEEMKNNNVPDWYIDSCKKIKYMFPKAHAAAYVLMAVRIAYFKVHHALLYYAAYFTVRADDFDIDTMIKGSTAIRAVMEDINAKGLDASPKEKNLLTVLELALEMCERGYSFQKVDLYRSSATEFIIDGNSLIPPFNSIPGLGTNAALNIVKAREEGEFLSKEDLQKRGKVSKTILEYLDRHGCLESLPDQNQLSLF
Chain of Flap endonuclease 1 (Homo sapiens) (P39748 whole entry, looked up): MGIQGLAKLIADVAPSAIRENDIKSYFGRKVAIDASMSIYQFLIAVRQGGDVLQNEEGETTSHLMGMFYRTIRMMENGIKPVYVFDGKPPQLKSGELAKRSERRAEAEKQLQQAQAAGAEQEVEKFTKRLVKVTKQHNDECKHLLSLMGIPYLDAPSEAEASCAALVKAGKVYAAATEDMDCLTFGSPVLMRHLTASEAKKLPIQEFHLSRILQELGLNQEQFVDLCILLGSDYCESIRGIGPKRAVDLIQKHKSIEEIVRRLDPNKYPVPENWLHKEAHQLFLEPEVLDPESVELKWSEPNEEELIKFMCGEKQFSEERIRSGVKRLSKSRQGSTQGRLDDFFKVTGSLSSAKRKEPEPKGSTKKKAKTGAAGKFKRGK
Chain of Tumor susceptibility gene 101 protein (Homo sapiens) (Q99816 whole entry, looked up, the tested form may be a part): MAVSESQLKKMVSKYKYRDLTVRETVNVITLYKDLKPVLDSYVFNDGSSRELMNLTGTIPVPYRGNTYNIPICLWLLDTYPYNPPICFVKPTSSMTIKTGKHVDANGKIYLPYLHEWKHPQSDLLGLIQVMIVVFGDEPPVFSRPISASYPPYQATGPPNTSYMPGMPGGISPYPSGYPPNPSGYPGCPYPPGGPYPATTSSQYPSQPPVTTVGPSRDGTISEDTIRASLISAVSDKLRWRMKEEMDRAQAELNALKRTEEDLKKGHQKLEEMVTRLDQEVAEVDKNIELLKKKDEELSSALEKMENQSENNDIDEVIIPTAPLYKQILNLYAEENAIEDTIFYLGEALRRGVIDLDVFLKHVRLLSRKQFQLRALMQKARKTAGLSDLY

For `C=CCNC1=C2C[C@@H](C)C[C@H](OC)[C@H](O)[C@@H](C)/C=C(\C)[C@H](OC(N)=O)[C@@H](OC)/C=C\C=C(/C)C(=O)NC(=CC1=O)C2=O`, in test [1], the molecule was called inactive.
`CN[C@H]1CC[C@@H](c2ccc(Cl)c(Cl)c2)c2ccccc21`: the result in test [2], in test [3], in [4], in [5], in [6] and in test [7] was inactive. For the same molecule, the call in test [8], in test [9], in test [10], in test [11], in test [12] and in test [13] was inactive. In addition, the result in test [15], in test [1] and in [17] was inactive. Besides, the Potency in test [14] is 11.2 µM (active); in [16], 10 µM (active).
On to `COC1C(OC(=O)/C=C/C=C/C=C/C=C/C(=O)O)CCC2(CO2)C1C1(C)OC1CC=C(C)C` (stereo not drawn), for which the result in test [1] was inactive.
Consider `CCCOc1ccc2nc(NC(=O)OC)sc2c1`, for which the result in test [1] was inactive.
As for `NCCCC(=O)O`, the result in test [18], in test [19], in test [2], in test [3], in [4] and in test [5] was inactive. Also, the result in test [6], in test [7], in test [8], in test [9], in test [10] and in [11] was inactive. The molecule was classed as inactive in test [12], in [20], in [13] and in [17]. The Potency entry in [14] and in test [16] was “inactive” each time.
